# Measured values published in PubChem BioAssay AID1508600 (Functional Genomics Laboratory (NCATS/FGL), 2020).
# In all, about 53,000 sequences went through this assay and about 3,700 (7%) were called active.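 How the source made its calls: active means gene knockdowns whose robust z-score for IL-1 alpha signal is at least 2 or at most -2, so actives lie on both sides; inactive means the rest.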 This excerpt belongs to a sample that is enriched for actives.
# Experiment: Components of the Cytosolic LPS Sensing Pathway: Gene Identification via Genome-wide siRNA Screen
# Settings: RAW264.7 macrophages, IL-1a HTRF, actives lie on both sides, screened at 100 nM (by protocol), cells primed 5 h with Pam3CSK4 first
# Excerpt: Non-canonical inflammasome activation by cytosolic LPS is a critical component of the host response to Gram-negative bacterial infection, however we lack a comprehensive understanding of the cellular processes that control this pathway. Here we describe a genome-wide siRNA screen to identify genes regulating the mouse macrophage IL-1 alpha response to cytosolic LPS.
# RAW264.7 cells were maintained in complete DMEM media, comprising DMEM with 4.5 g/L glucose, 10% FBS (Gemini Bio-Products, West Sacramento, CA), 2 mM Glutamine (Lonza) and 20 mM HEPES (Lonza), hereafter complete DMEM.
# The RNAi screen was conducted in 384-well format using the Ambion Silencer Mouse Genome siRNA Library (#4391425), which consists of three unique, nonoverlapping, nonpooled siRNAs for each of 17,000 gene targets. siRNA reagents ([…]) were stamped into 384-well white flat-bottom microplates (Corning, 3570) using a Velocity11 VPrep liquid handling system (Agilent) integrated into a BioCel robotic platform (Agilent) in columns 1-22, leaving columns 23-24 empty for negative (Ambion, Negative control #1) and positive (mouse Casp4) controls, respectively. The median value of each plate's negative control column was used to normalize sample wells, and the positive control was used to assess transfection efficiency and assay performance.
# Lipofectamine RNAiMAX Transfection Reagent ([…]; Invitrogen) was added in […] serum-free, antibiotic-free media to plate wells using a Thermo Scientific Matrix WellMate and Microplate Stacker. Plates were incubated for 45 min at room temperature to allow for the sufficient formation of siRNA-lipid complexes. Cells were seeded at a density of 1x10^4 cells per well in 20 microL media containing 20% (vol/vol) FBS without antibiotics. The final concentration of siRNA in each well was 100 nM. Cells were cultured for 48h at 37 degrees C in 5% CO2 before addition of […] of TLR ligand Pam3CSK4 for 5 hours. The medium was then removed, replaced with […] growth media and cell were transfected with […] of LipidA and TransIT-TKO (Mirus) for 24 hour. At the end of the LipidA treatment, […] of supernatant was transferred to a 384 Greiner Bio-one non-binding low volume plate and […] of IL-1a HTRF reagent (Cisbio, 62MIL1APEH) was added and incubated at room temperature overnight. The plates were read on an EnVision plate reader (PerkinElmer). Cell viability was measured by adding 20ul Cell Titer Glo to the original plate and running a luminescence read on the EnVision. The quantified IL-1a signal for each siRNA gene-targeted well was divided by the median of the negative control wells and multiplied by 100 to achieve a negative control normalized value for each well/siRNA. This normalized value was then used to generate a robust z-score by first taking the log of each value and then by subtracting the median and dividing by the […].
row,Sequence,z-score
1,GUUAUCAGGAAGGAAAGCCTT against Sdhaf4,0.248 (inactive)
2,CCGCCUAAAUGACUUGACATT against Fbxw14,-1.1 (inactive)
3,GGAUGCUGAAGUAAUAGUGTT against Tbc1d15,0.0714 (inactive)
4,GGUUCUGAUAUACGUGUUUTT against Rraga,0.057 (inactive)
5,CGAAUCCUUAGUUGAAGAATT against Fastkd1,1.18 (inactive)
6,GGUCCAAAAGUUGUUUCAATT against Oga,3.12 (active)
7,GGACUAUUCUGAGAAUCCCTT against Olfr821,-1.69 (inactive)
8,GGAGAAAGUCAUCUUUGAUTT against Cdk5rap2,-0.41 (inactive)
9,GCCUGAGAAGAUAGACUGATT against Pigs,0.114 (inactive)
10,GGACCCAUUGGUCAUCAUATT against Tent5b,0.18 (inactive)
11,GGAUGAGGGAACGUACAUUTT against Il18r1,5.74 (active)
12,GGUGAGAAGACCAUUGAUUTT against Insr,0.459 (inactive)
13,GGACUCAGAUAUCUUUCAGTT against Adck1,-0.328 (inactive)
14,GGCUAUACCCUGAAAUAUUTT against Slitrk4,-0.00892 (inactive)
15,CCAUUAUGGACAAUAAGAGTT against Rnf8,0.396 (inactive)
16,GCAGUGAACCGUAUUGGACTT against Ncam1,0.406 (inactive)
17,GGAAAAUCAUGGGAGCCUUTT against Lpo,-0.435 (inactive)
18,GCAAUCACCAAAUCACUAGTT against Fstl1,-0.123 (inactive)
19,GGGAGUUACUAACCACUUCTT against Gja3,-2.05 (active)
20,GCCUAAUCAUUCCCAGCAUTT against Oog2,0.211 (inactive)
21,GGUUCUCCAUACUUAUGCCTT against Prex1,2.97 (active)
22,GCAGCCAUACAGCUUAUAUTT against Cyb561d2,0.382 (inactive)
23,GGACACCAAUCACAUUUGATT against Cngb3,-2.21 (active)

row,Sequence,z-score
1,GGUUCACAAUGGAUUAUGATT against Lrrc25,-1.68 (inactive)
2,GGAAACUUGAUUAUUUAGGTT against Vrk2,0.915 (inactive)
3,GGUACAGUGUCAUCAUGAATT against Olfr460,-0.456 (inactive)
4,CCAUUGUGAUCAAGAUAAATT against Cggbp1,-0.35 (inactive)
5,CCAUGAGAACCUGAUGAAUTT against Pag1,-2.38 (active)
6,GGACCAAAUCCUCUGAUUCTT against Bud13,2.74 (active)
7,GGUGUUAAGACUCAGCUCATT against Micall2,-1.49 (inactive)
8,GCCAUUGGGUGUAACAUUUTT against Mpp6,3.35 (active)
9,GGGACAAAGAGAUACACAUTT against 9530056K15Rik,1.11 (inactive)
10,GCAACUGGCUGAACUCUCATT against Gsdmc2,3.91 (active)
11,GGCUGAGAACAAUAUGUAUTT against Ccdc80,0.323 (inactive)
12,GGAAUACACUCAAUAUUGATT against Nupl1,-2.59 (active)
13,CCAAGCUAGUCCUCAAGCUTT against Snapc2,-1.16 (inactive)
14,GGAUACUUUAUGGUAUUUCTT against 9130023H24Rik,1.45 (inactive)
15,GCAUGUGAAAUCUAGAUCATT against Cks1b,-0.0851 (inactive)
16,CCUGUGCUCUUAUUAUCAATT against Rpp14,0.693 (inactive)
17,CCCGUGCUUCAAAUAGAGATT against Cavin3,0.789 (inactive)
18,GGCUAUGCUUCUUUCCUUUTT against Cfhr1,0.846 (inactive)
19,GGGUUAAUGCAGCUCACGUTT against Lrrtm1,0.425 (inactive)
20,GGUAUGUCCUCUGGUCAAUTT against Bpifa1,0.282 (inactive)
21,GGUUUUAUCCCUGUUUCCUTT against Naaa,-0.115 (inactive)
22,GCCUAAGGAUCCUGGGUUATT against Orai3,1.43 (inactive)
23,CCCACCGAGACACCAUCUUTT against Syne4,-1.78 (inactive)

row,Sequence,z-score
1,UACUAGCAGAUUAACCACCTT against H2bc4,-0.192 (inactive)
2,GCAUGCGUGAGAAACUGAUTT against Clec2e,-0.152 (inactive)
3,GCUCAGUAAUCUGAGGCCATT against Lox,-2.03 (active)
4,GCUAGCAGAGAUACAAUGUTT against Rasal3,3 (active)
5,GGAAUCAUCUUCAUUGACCTT against Agpat1,0.0827 (inactive)
6,GGUUCUAGGACCUAUUUUGTT against Cep57,1.87 (inactive)
7,GGAUGCUGAUUUAAAGACUTT against Rai14,1.69 (inactive)
8,CGUGAAUCACUAUACAUAATT against A630052C17Rik,-1.39 (inactive)
9,GGCCAUUGCCUCUUCUACUTT against Plekha4,-0.225 (inactive)
10,GCAUUUCACCUGGAGCCUUTT against Zfp108,-1.11 (inactive)
11,GGUACAUUUUAUACUGGAGTT against Zfp277,0.163 (inactive)
12,GGCAAACCAGGAAAAGGUCTT against Abhd2,-2.33 (active)
13,GGGAGAAUCUAACUAAGCCTT against Sirt7,0.383 (inactive)
14,GGCAGAUCUGAUCAACGGATT against Mtln,-2.14 (active)
15,GCGAGCAUGAAGUUAGUAATT against C230029F24Rik,0.914 (inactive)
16,GGACUGAUUGAUAAAGUCATT against Srp54a,-0.458 (inactive)
17,GGACAUUAAGAGUGGAAAGTT against Nucb1,0.777 (inactive)
18,GGAAAUUUCAGUCGUAGUATT against Mgat4c,0.642 (inactive)
19,GGUGGUCUGAUCGUAGACATT against Lrrc61,0.672 (inactive)
20,GCCUCUCUGGUGAACUUAGTT against Ccar1,0.0406 (inactive)
21,GCAAGCAGAGAUGUUACAUTT against Olfr1284,-0.975 (inactive)
22,GGAGGAGUCCCAUAACUCATT against Cby2,1.05 (inactive)
23,GGAAAAAAGAUGAAUUGCCTT against Cbx8,1.63 (inactive)
